TWEAK-Fn14 inh = inhibitors of TWEAK-Fn14 signaling, primary screen, luciferase reporter cells, uHTS. TWEAK-stimulated Fn14 reporter cells, luciferase luminescence, 8 h. inhibition, % at 10 µM. 2% of 360,000 active. AID 1159606, 2016; in the data active = inhibition above about 50%
HIF-2a block = HIF-2a reporter inhibitors, primary screen, luminescence, 786-0 RCC cells; 786-0 RCC cells HIF-2a reporter, luciferase luminescence, overnight; inhibition, % at 18.8 µM; 0.72% of 360,000 active; AID 624352, 2012;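 active = inhibition of the luminescence signal of 40% or more relative to plate controls, in a single-dose primary screen at 18.75 µM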
KKLEB cytotox = cytotoxicity in KKLEB CF airway cells, primary screen, cytotoxicity control for CF NF-kB inhibitor project, cell-based, uHTS, fluorescence assay plates; KKLEB CF airway cells viability, ATPlite luminescence, overnight; hits give low values; cells stimulated with P. aeruginosa culture filtrate; activity change (cytotoxicity), % at 5 µM; 0.36% of 360,000 active;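 active = corrected activity change at or below -50% at 5 µM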
Peg3 prom inh = Peg3 promoter-driven luciferase inhibitors, primary screen, cell-based, HeLa, luciferase luminescence. AID 588405, 2011. 1.7% of 360,000 active. HeLa PEG-Prom luciferase reporter, overnight. inhibition, % at 20 µM;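 active = inhibition of at least 50% at 20 µM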
CF NFkB block = inhibitors of PAF-induced NF-kB signaling, primary screen, cell-based, GFP fluorescence, uHTS. KKLEB NF-kB-GFP reporter, GFP fluorescence overnight. inhibition, % at 5 µM. 0.86% of 360,000 active. AID 588850, 2011;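 active = at least 50% inhibition at 5 µM, scaled per plate between neutral and stimulator controls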;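 also: PAF is a Pseudomonas aeruginosa culture filtrate used as stimulus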
TROY signal inh = inhibitors of TROY-driven NF-kB signaling, primary screen, Q293 LMP1-TROYcd cells, NF-kB luciferase, uHTS; AID 1347056, 2019; Q293 LMP1-TROYcd NF-kB luciferase reporter, 4 h; 0.98% of 360,000 active; inhibition, % at 10 µM;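 active = compounds whose plate-normalised and pattern-corrected inhibition of the luciferase reporter signal at the single screening dose is 50% or more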
Mdm2 MdmX conf = retested Mdm2-MdmX interaction blockers, confirmation, cell-based, luminescence, single concentration, set 2. shares compounds with HIF-2a block. SaOS-2 split-luciferase Mdm2/MdmX complementation. inhibition, % at 8 µM. 99% of 740 active. AID 504601, 2011;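 active = mean inhibition of the luminescence signal across two replicates at or above 26 percent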
Target sequence (O15151 whole entry, looked up): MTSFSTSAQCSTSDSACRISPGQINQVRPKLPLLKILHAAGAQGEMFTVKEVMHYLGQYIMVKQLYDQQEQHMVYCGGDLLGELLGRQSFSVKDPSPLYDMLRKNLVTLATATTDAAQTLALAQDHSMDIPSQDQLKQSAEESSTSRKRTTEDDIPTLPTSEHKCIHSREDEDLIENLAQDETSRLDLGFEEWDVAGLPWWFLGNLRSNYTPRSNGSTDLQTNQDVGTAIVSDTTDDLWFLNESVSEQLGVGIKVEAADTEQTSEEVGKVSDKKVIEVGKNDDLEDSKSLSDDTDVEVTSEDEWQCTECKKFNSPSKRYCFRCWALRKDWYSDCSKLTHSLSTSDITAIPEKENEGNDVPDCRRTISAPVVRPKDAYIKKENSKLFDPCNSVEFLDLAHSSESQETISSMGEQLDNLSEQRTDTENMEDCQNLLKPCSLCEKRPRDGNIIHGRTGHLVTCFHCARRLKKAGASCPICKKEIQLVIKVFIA
Target sequence (Q00987 whole entry, looked up): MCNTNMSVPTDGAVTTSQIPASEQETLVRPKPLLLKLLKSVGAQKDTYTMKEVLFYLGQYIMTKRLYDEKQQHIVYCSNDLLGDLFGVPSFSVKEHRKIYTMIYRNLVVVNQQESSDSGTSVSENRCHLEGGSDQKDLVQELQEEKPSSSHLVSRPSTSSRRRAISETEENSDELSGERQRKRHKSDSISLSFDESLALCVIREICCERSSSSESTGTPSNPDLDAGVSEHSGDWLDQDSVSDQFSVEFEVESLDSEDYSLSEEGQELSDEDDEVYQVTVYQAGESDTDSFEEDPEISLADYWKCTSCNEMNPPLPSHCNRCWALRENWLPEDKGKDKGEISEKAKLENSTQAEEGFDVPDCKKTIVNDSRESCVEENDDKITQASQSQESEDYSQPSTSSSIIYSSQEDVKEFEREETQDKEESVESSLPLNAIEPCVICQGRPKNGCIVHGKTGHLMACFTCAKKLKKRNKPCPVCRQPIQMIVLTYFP
HIF-2a conf = HIF-2a reporter inhibitor retest, confirmation, luminescence, 786-0 RCC cells; shares compounds with HIF-2a block; HIF-2a luciferase reporter luminescence, overnight; inhibition, % at 18.8 µM; 56% of 1,800 active;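 active = mean inhibition across four replicates of at least 40 percent at the single tested concentration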
HIF-1a cs = HIF-1a luciferase reporter signal reduction – MiaPaCa-2 cells, single concentration, counter-screen for HIF-2a inhibitor project, confirmation; inhibition, % at 18.8 µM; 72% of 1,800 active; shares compounds with HIF-2a block; AID 651589, 2012; MiaPaCa-2 HIF-1a luciferase reporter, desferoxamine, overnight;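 active = mean inhibition of the reporter signal across four replicates at the single tested dose of 50% or more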
A number is an active result; - = inactive; . = no result given. Rows were chosen to be rich in hits. Some 3.9% of all compounds tested hit in one or more screens of this group.

SMILES | TWEAK-Fn14 inh | HIF-2a block | KKLEB cytotox | Peg3 prom inh | CF NFkB block | TROY signal inh | HIF-2a conf | HIF-1a cs | others
O=C(Nc1ccc(Cl)c([N+](=O)[O-])c1)c1ccco1 | - | - | - | - | - | - | . | .
CCOC(=O)N1CCN(S(=O)(=O)c2ccc(C(=O)Nc3sc4c(c3C(=O)OC)CCN(C)C4)cc2)CC1 | - | 61 | - | 110 | - | - | - | 90
COc1ccc(C(=O)OCN2C(=O)c3ccccc3C2=O)cc1 | - | - | - | - | - | - | . | .
CCc1ccc2oc(=O)cc(CN3CCOCC3)c2c1 | - | 46 | - | - | - | - | - | -
COc1ccc(Cn2c(SCc3ccccc3C)nc3cc(OC)c(OC)cc3c2=N)cc1 | - | 96 | - | 102 | - | - | - | 107
c1ccc(-c2c(-c3ccccc3)n(Cc3ccco3)c3ncnc(NCCCn4ccnc4)c23)cc1 | - | 49 | - | - | - | - | - | 101
CN1/C(=C/C(=O)c2nc(S(C)(=O)=O)ncc2Cl)C(C)(C)c2ccccc21 | 84 | 91 | - | 111 | 95 | 70 | . | . | Mdm2 MdmX conf=103
CN(C)c1cc[n+](CCC(=O)Nc2cccc([N+](=O)[O-])c2N)cc1 | - | - | - | - | - | - | . | .
COc1ccc(C(=O)CC(=O)C(=O)Nc2ccccc2OC)cc1 | - | - | - | - | - | - | . | .
CN(C)CCNc1ncnc2c1cnn2-c1ccc(Cl)cc1 | - | - | - | - | - | - | . | .
O=C(NNc1nc2ccccc2s1)Nc1ccc(Cl)c(Cl)c1 | 52 | 40 | - | - | - | 82 | - | -
CCSc1nc(-c2ccccc2)nc(C(Cl)Cl)n1 | - | 71 | - | 102 | - | - | 61 | 105
Cc1ccc(CNC(=O)COC(=O)CCCOc2ccc(Cl)cc2Cl)cc1 | - | 62 | - | - | - | - | 70 | 57
Cc1nnc(NC(=O)c2nc(S(=O)(=O)Cc3ccccc3C)ncc2Cl)s1 | 102 | 91 | -92 | 106 | 99 | - | - | 105 | Mdm2 MdmX conf=103
C[C@@H]1COC(=O)[C@H](NC(=O)OCC2c3ccccc3-c3ccccc32)C/C=C\C[C@@H](CC(=O)N(CCO)Cc2ccccc2)C(=O)N1 | - | - | - | - | - | - | . | .
Cc1c(C(=O)N2CCN(c3ccccn3)CC2)sc2ncnc(N3CCOCC3)c12 | - | - | - | - | - | - | . | .
Cc1ccc(C)c(CN2C(=O)c3ccccc3S(=O)c3ccc(C(=O)N4CCN(c5ccccn5)CC4)cc32)c1 (stereo unspecified) | - | - | - | - | - | - | . | . | Mdm2 MdmX conf=101
CCOC(=O)c1c(C)[nH]c(C(=O)Nc2ccc(NC(C)=O)cc2)c1C | - | 88 | - | - | - | - | 96 | 84
CCN(CC(=O)Nc1ccc(N2CCOCC2)cc1)CC(=O)NC(C)(C)C | - | - | - | - | - | - | . | .
COc1ccc(CNc2nc(NCc3ccc(OC)cc3)c3[nH]cnc3n2)cc1 | - | - | - | - | - | - | . | .
CCOC(=O)c1ccc(NC(=O)CSCC(=O)OCC(=O)c2ccccc2)cc1 | - | - | - | - | - | - | . | .
COc1ccccc1C(=O)Nc1cccc(NC(=O)c2ccccc2OC)n1 | - | - | - | - | - | - | . | .
COc1cc(/C=C/C(=O)c2ccc3c(c2)OCCO3)cc(Br)c1OCC(=O)N(C)C | 83 | 93 | - | 107 | - | - | 91 | 102 | Mdm2 MdmX conf=101
O=C1CN(C(=O)c2cc([N+](=O)[O-])ccc2Cl)C(c2ccccc2)c2cc(F)ccc2N1 (stereo unspecified) | - | - | - | - | - | - | . | .
Cc1cc(N2CCCCC2)nc(NCc2ccccc2)n1 | - | 47 | - | - | - | - | - | 60
SMILES | TWEAK-Fn14 inh | HIF-2a block | KKLEB cytotox | Peg3 prom inh | CF NFkB block | TROY signal inh | HIF-2a conf | HIF-1a cs | others
O=C1C(Cl)=C(N2CCN(Cc3ccccc3)CC2)C(=O)N1Cc1ccccc1 | - | 40.5 | - | - | - | - | - | -
CCOC(=O)c1c(C)[nH]c(C(=O)OCC(=O)Nc2cc(Cl)ccc2OC)c1C | - | - | - | - | - | - | . | .
COC(=O)c1sccc1NC(=O)c1cccc(OC)c1 | - | - | - | - | - | - | . | .
Cc1ccc(C)c(Cn2c3ccccc3c3cnn(CC(=O)NCc4ccccn4)c(=O)c32)c1 | - | - | - | - | - | - | . | .
O=C(NC1CCCCC1)C(c1cccnc1)N(C(=O)CCl)c1ccccc1Cl (stereo unspecified) | 62 | - | - | - | - | - | . | . | Mdm2 MdmX conf=103
COc1ccc(C(=O)/C=C/C(=O)N(CC(=O)NC2CCCCC2)Cc2ccccc2)c(O)c1 | - | 71 | - | 109 | 71 | - | 98 | 103
O=C(Nc1cccc(S(=O)(=O)N2CCCCC2)c1)c1ccc([N+](=O)[O-])o1 | - | 64.0 | - | 53.3 | 88.4 | - | - | 104.2
Cc1ccc(NC(=O)C(Cc2ccccc2)NC(=O)OCc2ccccc2)cc1C (stereo unspecified) | - | - | - | - | - | - | . | .
C/C(=N\NC(=O)c1cccc(Br)c1)c1ccccn1 | - | - | - | - | - | - | . | . | Mdm2 MdmX conf=83
Oc1cccc2ccc(Nc3ccccn3)nc12 | - | 95 | -67 | 102 | 60 | - | 79 | 105 | Mdm2 MdmX conf=103
O=S(=O)(C/C(=C/CO)S(=O)(=O)c1ccccc1)c1ccccc1 | 66 | 87 | - | 95 | 99 | - | 98 | 105 | Mdm2 MdmX conf=102
Cc1cccc(NC(=O)CCNS(=O)(=O)c2ccc(Cl)cc2)c1 | - | - | - | - | - | - | . | .
CC(=O)Nc1ccc(NC(=O)c2ccc(-c3ccnn3C)c3ccoc23)cc1 | - | 61 | - | - | - | - | 86 | -
Cc1ccc(Cn2c(=N)n(CC(O)COc3ccccc3)c3ccccc32)cc1 (stereo unspecified) | - | - | - | - | - | - | . | .
C=CS(=O)(=O)N(Cc1ccc(Cl)c(Cl)c1)C[C@@H](O)CO | - | - | - | 69.2 | - | - | . | . | Mdm2 MdmX conf=94.0

Source: PubChem
